Source: PubChem (National Center for Advancing Translational Sciences (NCATS))
MCF10A rerep = A quantitative high throughput screen for small molecules that induce DNA re-replication in MCF 10a normal breast cells | MCF 10A DNA re-replication, Hoechst nuclear intensity, 48 h | Potency, µM (titrated, usually from 46.1 µM), usual class: activators | 2.9% of 350,000 active | AID 624296, 2012; further: nearly all actives have a fitted effect of over 50% in size
IL-1B inflam inh = qHTS for Inhibitors of Inflammasome Signaling: IL-1-beta AlphaLISA Primary Screen. THP-1 LPS/ATP IL-1B secretion, AlphaLISA, 16 h; active compounds read low. activity change, % at 57.5 µM. 4.7% of 360,000 active. AID 743279, 2014; in the data active means activity change below about -50%; inconclusive means mostly about -30% to -49%
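Secreted IL-1B measured by AlphaLISA bead assay after 16 h compound exposure of THP-1 cells; compounds (final up to 57.5 uM) added 1 h before LPS (250 ng/mL) and ATP (1.25 mM) stimulation; lower signal means less secretion.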
TDP1 cell CPT = qHTS for Inhibitors of human tyrosyl-DNA phosphodiesterase 1 (TDP1): qHTS in cells in presence of CPT | chicken DT40 Tdp1-/-;hTDP1 cells + 20 nM CPT, ATP luminescence, 48 h | Potency, µM (titrated, usually from 46.2 µM), usual class: inhibitors | 12% of 420,000 active; further: nearly all actives have a fitted effect of over 55% in size
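Chicken DT40 Tdp1-/- cells stably complemented with human TDP1 were seeded at 400 cells/well in medium containing 20 nM camptothecin, exposed to pin-transferred compounds, and grown at 37 °C for at least 48 hr. Viability was read as ATP luminescence.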
TDP1 cell noCPT = qHTS for Inhibitors of human tyrosyl-DNA phosphodiesterase 1 (TDP1): qHTS in cells in absence of CPT | DT40 Tdp1-/- hTDP1 cells, no CPT, ATP luminescence, 48 h | Potency, µM (titrated, usually from 46.2 µM), hits mostly inhibitors | 15% of 420,000 active | AID 686978, 2013; further: nearly all actives have a fitted effect of over 55% in size
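Chicken DT40 Tdp1-/- cells complemented with human TDP1, screened without camptothecin (DMSO vehicle only), 400 cells/well. Compounds pin-transferred, cells incubated at 37 °C for at least 48 hr. Growth read as ATP-dependent luminescence (CellTiter-Glo, 30 min at RT).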
BCR signal inh = qHTS Assay to Find Inhibitors of Chronic Active B-Cell Receptor Signaling. ABC-DLBCL IkBa-CBG/CBR reporter, luminescence ratio, 4 h. 0.05% of 340,000 active. Potency, µM (top dose mostly 46.1 µM), usual class: inhibitors; active means well fitted inhibition curve with a large enough effect in the signal ratio, with a control signal flat, not every such curve was filed as active; inconclusive means small, poorly fitted or top-dose-only effect, or effect the other way, or a change in a side signal; the % refers to the signal ratio
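TMD8 ABC-DLBCL cells carrying doxycycline-inducible green luciferase fused to IkappaBalpha plus unfused red luciferase were exposed to compounds (up to 46 uM) for 4 hrs at 37C. Activity came from the overlap-corrected green/red luminescence ratio.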
SW480 rereplic = A quantitative high throughput screen for small molecules that induce DNA re-replication in SW480 colon adenocarcinoma cells. SW480 DNA re-replication, Hoechst DNA content imaging, 48 h. Potency, µM (titrated, usually from 46.1 µM), hits mostly activators. 1.8% of 340,000 active. AID 624297, 2012; further: nearly all actives have a fitted effect of over 55% in size
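250 cells/well; 23 nL cpd via pin tool; 48 hr, 37 C, 5% CO2; Hoechst 40 min; imager read of total nuclear intensity, ex 405/em 500-530 nm.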
Of the large screens only hits and unclear results are named; the others gave an inactive call. A selection: hits, their analogues and other compounds. The true share with any hit is near 19%. Unless noted, the call rests on the fitted dose curve; in most records, active means well fitted curve in the direction sought with a large enough effect; inconclusive means small, poorly fitted or top-dose-only effect, or another doubt; inactive means no such curve, though single readings can be large; an effect the other way counts as inactive or inconclusive.

CNc1nnc(SCC(=O)c2c(N)n(C3CC3)c(=O)[nH]c2=O)s1	TDP1 cell noCPT inconclusive
CCOc1ccc(/C=N/NC(=O)c2ccncc2)cc1OC	none (no result: MCF10A rerep, BCR signal inh, SW480 rereplic)
Cc1cccc(NC(=O)CSCC(=O)N(CCC(C)C)c2c(N)n(Cc3ccccc3)c(=O)[nH]c2=O)c1	none
Cc1cc(=O)oc2cc(OCC(=O)N3CCN(C(=O)C4COc5ccccc5O4)CC3)ccc12 (centres undefined)	IL-1B inflam inh inconclusive, TDP1 cell CPT inconclusive, TDP1 cell noCPT inconclusive
Cc1cc2nc(-c3ccc(F)cc3)c(Cc3cccc(Cl)c3)n2c(C)c1Br	TDP1 cell CPT 23µM, TDP1 cell noCPT inconclusive (no result: MCF10A rerep, BCR signal inh, SW480 rereplic)
O=C1C2C3C=CC(CC3)C2C(=O)N1c1ccc(F)cc1 (centres undefined)	none
Cc1cc(C(=O)N[C@H](c2ccccc2)[C@@]2(C)C[C@@H]2[C@@H](C)C(=O)Nc2ccc3ccccc3c2)no1	IL-1B inflam inh -53.7, TDP1 cell CPT inconclusive, TDP1 cell noCPT 25.9µM, SW480 rereplic inconclusive
COc1cccc(OCc2nc3ccccc3n2CCOc2ccc(C)cc2)c1	TDP1 cell CPT 23.1µM, TDP1 cell noCPT 16.4µM (no result: MCF10A rerep, IL-1B inflam inh, BCR signal inh, SW480 rereplic)
Cc1cccc(NC(=O)CSc2ncnc3sc(C)c(C)c23)n1	TDP1 cell CPT 16µM, TDP1 cell noCPT 18µM, BCR signal inh inconclusive
CC1=C(C#N)C(=O)N(C2CCS(=O)(=O)C2)C(=O)/C1=C\c1ccco1 (centres undefined)	none (no result: MCF10A rerep, IL-1B inflam inh, TDP1 cell CPT, TDP1 cell noCPT, SW480 rereplic)
Cc1ccc(C)c(S(=O)(=O)N2CCN(C(=O)CSC(=S)N3CCCC3)CC2)c1	BCR signal inh inconclusive
COc1ccc(Nc2nc3ccccc3n2C)cc1	none
COc1ccc(C(=O)N2CCC3(CCCN(c4ncccn4)C3)CC2)cc1	TDP1 cell noCPT inconclusive (no result: MCF10A rerep, IL-1B inflam inh, BCR signal inh, SW480 rereplic)
Cc1cccc(NC(=O)C2CCCN(S(=O)(=O)c3cnc[nH]3)C2)c1C (centres undefined)	none (no result: MCF10A rerep, IL-1B inflam inh, BCR signal inh, SW480 rereplic)
Cc1c(C)c2c(cc(C)c3c(-c4ccccc4)coc32)oc1=O	none (no result: MCF10A rerep, IL-1B inflam inh, BCR signal inh, SW480 rereplic)
CCn1c(-c2ccccc2F)nc2cc(NC(C)=O)cc(C(=O)N(C)Cc3cn(C)nc3C)c21	none (no result: MCF10A rerep, IL-1B inflam inh, BCR signal inh, SW480 rereplic)
CCCN(C(=O)c1cc2c(s1)-c1ccccc1SC2)c1ccccc1F	TDP1 cell CPT inconclusive, TDP1 cell noCPT 16.4µM (no result: MCF10A rerep, IL-1B inflam inh, BCR signal inh, SW480 rereplic)
COC(CNC(=O)C1CCCN(S(=O)(=O)c2c(C)noc2/C=C/c2cccs2)C1)OC (centres undefined)	MCF10A rerep 3.7µM, TDP1 cell CPT inconclusive
O=C(N/N=C/c1ccccc1)c1ccc(CN2C(=O)c3cccc4cccc2c34)cc1	MCF10A rerep 16µM, SW480 rereplic inconclusive
CCCCCCN1C[C@H](n2cc(-c3ccc(F)cc3)nn2)[C@@H](O)C[C@@H]1c1ccccc1	TDP1 cell CPT inconclusive, TDP1 cell noCPT inconclusive (no result: MCF10A rerep, BCR signal inh, SW480 rereplic)
O=C(CCCn1c(=O)c2ccccc2n(Cc2ccccc2)c1=O)NCc1ccco1	MCF10A rerep inconclusive, TDP1 cell CPT 12µM, TDP1 cell noCPT 15µM
CCc1noc(C)c1C(=O)Nc1nc(-c2ccc(Cl)cc2Cl)cs1	MCF10A rerep 16µM, IL-1B inflam inh inconclusive, TDP1 cell CPT 18µM, TDP1 cell noCPT 18µM
CN(C)c1ccc(C(CNC(=O)c2ccccc2F)N2CCc3ccccc32)cc1 (centres undefined)	TDP1 cell CPT 10µM, TDP1 cell noCPT inconclusive (no result: MCF10A rerep, IL-1B inflam inh, BCR signal inh, SW480 rereplic)
CCOC(=O)CSc1nc2sc3c(c2c(=O)n1C1CCCCC1)CCN(C)C3	MCF10A rerep inconclusive, TDP1 cell CPT inconclusive, TDP1 cell noCPT 29µM
